HTR5A ag = counter-screen for OPRM1-OPRD1 agonists: human HTR5A agonism. P47898. HTR5A agonist assay, luminescence, cell-based. activation, % at 9.3 µM. 340,000 compounds, 0.61% hits; in the data active = activation mostly above about 9.5%, no sharp cut-off; inactive = mostly below about 7.6%
MOR-DOR ag = OPRM1-OPRD1 heterodimerization agonism; P35372+P41143; cells, luminescence; activation, % at 9.3 µM; 340,000 compounds, 0.3% hits
Target sequence (P35372 whole entry, looked up): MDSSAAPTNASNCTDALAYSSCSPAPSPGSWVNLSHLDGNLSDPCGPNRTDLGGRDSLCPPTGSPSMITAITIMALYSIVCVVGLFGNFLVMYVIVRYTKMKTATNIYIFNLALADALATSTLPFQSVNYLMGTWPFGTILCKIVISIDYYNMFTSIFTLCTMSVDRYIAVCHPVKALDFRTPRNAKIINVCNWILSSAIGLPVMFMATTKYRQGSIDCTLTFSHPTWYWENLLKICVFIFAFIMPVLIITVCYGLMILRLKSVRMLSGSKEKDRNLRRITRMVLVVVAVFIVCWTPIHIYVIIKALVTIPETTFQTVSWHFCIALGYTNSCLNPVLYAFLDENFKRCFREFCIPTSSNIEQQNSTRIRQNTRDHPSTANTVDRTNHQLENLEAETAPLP
Target sequence (P41143 whole entry, looked up): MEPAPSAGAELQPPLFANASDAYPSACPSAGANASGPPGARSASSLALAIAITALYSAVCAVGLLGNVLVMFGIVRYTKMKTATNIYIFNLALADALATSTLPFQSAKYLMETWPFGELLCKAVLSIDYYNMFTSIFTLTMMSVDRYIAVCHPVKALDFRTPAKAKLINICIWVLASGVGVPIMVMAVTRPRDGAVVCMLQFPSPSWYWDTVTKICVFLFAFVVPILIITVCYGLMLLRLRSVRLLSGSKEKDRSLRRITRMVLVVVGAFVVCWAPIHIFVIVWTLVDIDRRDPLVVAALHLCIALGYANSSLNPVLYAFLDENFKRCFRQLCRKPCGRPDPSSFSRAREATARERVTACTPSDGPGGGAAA
OPRM1-OPRD1 inv = inverse agonist of human OPRM1-OPRD1 heterodimerization; P35372+P41143; cell-based MOR-DOR heterodimer luminescence, inverse agonism; inhibition, % at 9.3 µM; 340,000 compounds, 0.21% hits; AID 504357; in the data active = inhibition above about 22%, passing the limit was not always enough
HTR5A inv ag = HTR5A inverse agonism, opioid heterodimer counter-screen; P47898; AID 504634; HTR5A cell line, luminescence; 340,000 compounds, 0.083% hits; inhibition, % at 9.3 µM; in the data active = inhibition mostly above about 23%, no sharp cut-off; inactive = mostly below about 18%
OPRM1-D1 ag cf = confirmation of human OPRM1-OPRD1 heterodimerization agonists; 830 compounds, 45% hits; AID 504904; cells, MOR-DOR heterodimerization, luminescence complementation; shares compounds with MOR-DOR ag; activation, % at 9.3 µM
HTR5A ag ctr2 = HTR5A agonism, opioid heterodimer counter-screen. AID 504905. shares compounds with MOR-DOR ag. HTR5A agonist counterscreen, cell luminescence. activation, % at 9.3 µM. 830 compounds, 8% hits; in the data active = activation above about 17%
Each line names hits and unclear results; the compound was inactive in the other large screens (follow-up assays come after a bar, where shown). A selection: hits, their analogues and other compounds. The true share with any hit is near 1.1%. Rule as the data show it, unless noted: active = activation above about 18%; inactive = the rest.

CC(=O)Nc1ccc(C(=O)OCC(=O)c2ccc(S(=O)(=O)N3CCCCC3)cc2)cc1	none
Cc1ccc(/C=N/NC(=O)CSc2nnc(-c3ccc(Cl)cc3)n2-c2ccc(Cl)cc2)o1	MOR-DOR ag 36.7 | OPRM1-D1 ag cf inactive | HTR5A ag ctr2 17.2
COC(=O)CC1(C(=O)OC)Oc2ccc(Br)cc2C(=O)N1c1ccc(Br)cc1Cl (stereo not given)	MOR-DOR ag 46.0 | OPRM1-D1 ag cf inactive | HTR5A ag ctr2 inactive
CC(=O)c1cccc(NC(=O)N2CCCCCC2)c1	none
O=C(Cn1c(-c2ccccc2)c[n+]2ccsc12)c1ccc([N+](=O)[O-])cc1	MOR-DOR ag 80.9 | OPRM1-D1 ag cf inactive | HTR5A ag ctr2 40.0
CN(C)C(CNC(=O)c1cc2ccccc2o1)c1ccco1 (stereo not given)	MOR-DOR ag 22.3 | OPRM1-D1 ag cf 146.6 | HTR5A ag ctr2 inactive
O=C(NC1CCCc2ccccc21)c1c(F)cccc1Cl (stereo not given)	none
COc1ccc(CN2CCC(n3nccc3NC(=O)CCc3ccccc3)CC2)c(C)c1C	MOR-DOR ag 23.2 | OPRM1-D1 ag cf inactive | HTR5A ag ctr2 inactive
CCCCN(C(=O)CCN1C(=O)C2CC=CCC2C1=O)c1c(N)n(CCCC)c(=O)[nH]c1=O (stereo not given)	none
CCCCCCCCCCOC(=O)Cn1c(COc2ccccc2C)[n+](C)c2ccccc21	HTR5A ag 13.0, MOR-DOR ag 28.2 | OPRM1-D1 ag cf 35.5 | HTR5A ag ctr2 inactive
CCCC(=O)N1CCN(Cc2ccc3c(c2)OCO3)CC1	none
CCOC(=O)N1CCN(C(=O)CSc2nnc(Cn3c(=O)sc4ccccc43)n2C)CC1	none
CC1CCN(CCCNC(=O)c2cc3c(s2)-c2ccccc2OC3)CC1	none
O=C1OCCC1Sc1nnc(-c2ccccc2Cl)n1Cc1ccccc1 (stereo not given)	none
CN(C)C1(CNC(=O)CC(NC(=O)c2ccccc2Cl)c2ccccc2)CCCCC1 (stereo not given)	MOR-DOR ag 21.7 | OPRM1-D1 ag cf inactive | HTR5A ag ctr2 inactive
CCOC(=O)/C=C1\SCC(=O)N1CC(=O)Nc1ccc(OC)c(OC)c1	none
Cc1ccccc1NP1(=O)OCCCN1Cc1ccccc1Cl (stereo not given)	MOR-DOR ag 30.1 | OPRM1-D1 ag cf inactive | HTR5A ag ctr2 inactive
Cc1ccc(CC(=O)NCC(c2ccco2)N(C)C)cc1C (stereo not given)	MOR-DOR ag 68.5 | OPRM1-D1 ag cf 56.1 | HTR5A ag ctr2 inactive
COc1cccc(-c2nnc(NC(=O)c3ccc(Cl)s3)o2)c1	MOR-DOR ag 19.7 | OPRM1-D1 ag cf inactive | HTR5A ag ctr2 inactive
CN(C)C(CNC(=O)c1ccc(C(F)(F)F)cc1)c1ccco1 (stereo not given)	MOR-DOR ag 51.2 | OPRM1-D1 ag cf 52.5 | HTR5A ag ctr2 inactive
CCOC(=O)c1c(NC(=O)CN2CCN(S(=O)(=O)c3cc(Cl)ccc3Cl)CC2)sc(C(=O)N(C)C)c1C	MOR-DOR ag 18.3 | OPRM1-D1 ag cf inactive | HTR5A ag ctr2 inactive
NC1=C(Cl)C(=O)c2ccc(S(N)(=O)=O)cc2C1=O	HTR5A ag 15.8, MOR-DOR ag 38.7 | OPRM1-D1 ag cf inactive | HTR5A ag ctr2 inactive
N#CC(C#N)=C1C=CC=CN1/C(=C\c1ccco1)C(=O)c1ccc(-c2ccccc2)cc1	none
CC(NS(=O)(=O)c1cn(C)c(=O)n(C)c1=O)c1ccccc1 (stereo not given)	none
CCN1CCN(S(=O)(=O)c2ccc(Cl)c(C(=O)N(CCc3ccccc3)Cc3ccccc3)c2)CC1	MOR-DOR ag 19.6 | OPRM1-D1 ag cf 360.3 | HTR5A ag ctr2 inactive
Cc1ccc(SCC(=O)Nc2ccc(-c3nc4ccccc4[nH]3)cc2)cc1	MOR-DOR ag 34.2 | OPRM1-D1 ag cf 28.6 | HTR5A ag ctr2 inactive
O=[N+]([O-])c1ccc(N2CCN(CCO)CC2)cc1Sc1nc2ccccc2[nH]1	MOR-DOR ag 19.5 | OPRM1-D1 ag cf inactive | HTR5A ag ctr2 17.5
CC1=C/C(=N\OS(=O)(=O)c2ccccc2)C(C)=CC1=O	HTR5A ag 11.0, MOR-DOR ag 77.6 | OPRM1-D1 ag cf 47.2 | HTR5A ag ctr2 inactive
CC1CCCC=CC2CC(OC(=O)CN(C)C)CC2C(O)C=CC(=O)O1 (stereo not given)	none
CC1Cc2ccccc2N1C(=O)CN1C(=O)NC2(CCCCC2)C1=O (stereo not given)	none
COc1cccc(CN2CCC(n3nccc3NC(=O)CCCc3ccccc3)CC2)c1O	none
CCC1CN(C(=O)N2CCC(C(=O)Nc3ccccc3OC)CC2)c2ccccc2O1 (stereo not given)	none
O=C(Cn1ncc2c([nH]c3ccccc32)c1=O)N1CCc2ccccc2C1	MOR-DOR ag 32.4 | OPRM1-D1 ag cf 25.7 | HTR5A ag ctr2 inactive
COc1ccc(/C=N\NC(=O)COc2ccc(C(C)(C)C)cc2)cc1Cn1nc(C)cc1C	MOR-DOR ag 45.1 | OPRM1-D1 ag cf inactive | HTR5A ag ctr2 inactive
Cc1ccc2nc(-c3ccc(SCC(=O)Nc4nnc(C)s4)nc3)[nH]c2c1	MOR-DOR ag 24.1 | OPRM1-D1 ag cf inactive | HTR5A ag ctr2 inactive
CCOc1ccc(S(=O)(=O)N/N=C(\C)c2ccc(OC)cc2OC)cc1	none
O=C(CNc1ccc2ccccc2c1)N/N=C/c1ccc([N+](=O)[O-])o1	HTR5A ag 9.3, MOR-DOR ag 37.8 | OPRM1-D1 ag cf inactive | HTR5A ag ctr2 inactive
CN1CCN(c2ccc(NC(=O)COc3cccc4ccccc34)cc2)CC1	MOR-DOR ag 25.2 | OPRM1-D1 ag cf inactive | HTR5A ag ctr2 38.9
CCOc1ccc(-c2nnc(NC(=O)Cc3ccc(OC)cc3)o2)cc1	none
Cc1ccc(-c2csc3ncnc(-n4nnc5ccccc54)c23)cc1	MOR-DOR ag 22.9 | OPRM1-D1 ag cf inactive | HTR5A ag ctr2 inactive
CCOc1cccc(NCc2cc3c(C(C)(C)C)nn(-c4ccccc4)c3[nH]c2=O)c1	none
NC(=O)c1ccc(NC(=O)CSc2nnc(-c3cccnc3)n2Cc2ccco2)cc1	none
CC1=C(C)/C(=N\OS(=O)(=O)c2ccc(C)cc2)C=CC1=O	MOR-DOR ag 50.4 | OPRM1-D1 ag cf inactive | HTR5A ag ctr2 54.0
Cc1ccc(CCNC(=O)C2CCCN(S(=O)(=O)N3CC(C)CC(C)C3)C2)cc1 (stereo not given)	none
CCN(C(=O)CSc1nc(N)cc(N)n1)C1CCS(=O)(=O)C1 (stereo not given)	none
CCN1CCN(Cc2nc3ccc([N+](=O)[O-])cc3c(=O)n2-c2ccc(OC)cc2OC)CC1	none
CC(=O)NC1=NC(=O)/C(=C/c2cc(C)n(-c3ccc(NC(C)=O)cc3)c2C)S1	MOR-DOR ag 59.9 | OPRM1-D1 ag cf inactive | HTR5A ag ctr2 inactive
OC(CNC1CCCc2ccccc21)COc1ccc2ccccc2c1 (stereo not given)	MOR-DOR ag 42.2 | OPRM1-D1 ag cf 31.1 | HTR5A ag ctr2 inactive
NC(=O)c1cc(-c2csc(NCCc3ccccc3)n2)ccc1O	MOR-DOR ag 19.1 | OPRM1-D1 ag cf 19.7 | HTR5A ag ctr2 inactive
COc1ccc(CNC(=O)c2ccncc2)cc1	none
CCCCCCCCCCOC(=O)Cn1c(COc2ccc(Cl)cc2)[n+](C)c2ccccc21	MOR-DOR ag 18.3 | OPRM1-D1 ag cf 24.2 | HTR5A ag ctr2 inactive
O=C(Cc1ccccc1Cl)Nc1cc(S(=O)(=O)N2CCOCC2)ccc1N1CCOCC1	none
